# High-throughput results (PubChem)
# Most compounds without a hit are left out; they make up all but 21% or so of the library.
# ClpP mod: qHTS Assay for Activators of ClpP | ATP-dependent Clp protease proteolytic subunit (Bacillus subtilis (strain 168)), P80244 | purified B. subtilis ClpP, FRET peptide cleavage, 20 min | Potency, µM (titrated, usually from 57.5 µM), without a hit: at the top dose activity change, negative = active | 1.9% of 340,000 active | AID 651965, 2013; active = well fitted falling curve with a large enough effect; inconclusive = small, poorly fitted or top-dose-only effect; inactive = no such curve, though single readings can be large or run the other way; note: potency is the fitted concentration of half-maximal effect; the source files actives as falling curves though it sought activators and does not explain the sign; nearly all actives have a fitted effect of over 65% in size
#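 Purified B. subtilis ClpP, 10 microg/mL final in Tris/HCl pH8 with KCl, BSA, glycerol and Tween-20, cleaved an Abz/nitrotyrosine-quenched decapeptide. Fluorescence (ex 320, em 430) was read at 0 and 20 min at room temperature. Delta was normalized to 5.8 microM ADEP and DMSO/no-enzyme controls.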
# TDP1 cell CPT: growth inhibition of DT40 Tdp1-/-;hTDP1 cells with camptothecin (screen for TDP1 inhibitors) | chicken DT40 Tdp1-/-;hTDP1 cells + 20 nM CPT, ATP luminescence, 48 h | 12% of 420,000 active | Potency, µM (highest dose often 46.2 µM), for the others: at the top dose activity change, negative = growth inhibition, actives largely listed as inhibitors; note: potency is the fitted concentration of half-maximal effect; % is set by controls: 0 for no effect and ±100 for the full control effect; nearly all actives have a fitted effect of over 55% in size
#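 Chicken DT40 Tdp1-/- cells stably complemented with human TDP1 were seeded at 400 cells/well in medium containing 20 nM camptothecin, exposed to pin-transferred compounds, and grown at 37 °C for at least 48 hr. Viability was read as ATP luminescence.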
# D3 antag: D3 dopamine receptor (human) antagonism; P35462; D3R cells, DiscoveRx beta-arrestin luminescence, antagonist mode; hits give low values; max response, negative = inhibition, %; 2.5% of 360,000 active; AID 652054; in the data active = max response below about -50%; inconclusive = no clear call, values can overlap the other calls; note: % is set by controls: 0 for no effect and ±100 for the full control effect
#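 Cells expressing the human receptor were seeded at 1500 cells/well, incubated overnight at 37 degrees C in 5% CO2, then exposed to library compounds with dopamine controls for 90 minutes at 37 degrees C before luminescent detection.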
# TDP1 cell noCPT: qHTS for Inhibitors of human tyrosyl-DNA phosphodiesterase 1 (TDP1): qHTS in cells in absence of CPT; DT40 Tdp1-/- hTDP1 cells, no CPT, ATP luminescence, 48 h; Potency, µM (titrated, usually from 46.2 µM), for the others: top-dose activity change, negative = growth inhibition, most hits filed as inhibitors; 15% of 420,000 active; AID 686978, 2013; note: potency is the fitted concentration of half-maximal effect; % is set by controls: 0 for no effect and ±100 for the full control effect; nearly all actives have a fitted effect of over 55% in size
#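 Growth of hTDP1-complemented DT40 Tdp1-knockout cells is measured by ATP luminescence after at least 48 hr compound exposure at 37 °C, with DMSO substituting for the 20 nM CPT used in the parallel screen.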
# IL-1B inflam inh: blocks inflammasome-driven IL-1 beta release; THP-1 LPS/ATP IL-1B secretion, AlphaLISA, 16 h; hits give low values; activity change, % at 57.5 µM; 4.7% of 360,000 active; AID 743279; in the data active = activity change below about -50%; inconclusive = mostly about -30% to -49%; note: % is set by controls: 0 for no effect and ±100 for the full control effect
#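 Secreted IL-1B measured by AlphaLISA bead assay after 16 h compound exposure of THP-1 cells; compounds (final up to 57.5 uM) added 1 h before LPS (250 ng/mL) and ATP (1.25 mM) stimulation; lower signal means less secretion.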
# D3 ag: agonists of human D3 dopamine receptor | D3R DiscoveRx beta-arrestin cells, luminescence, 90 min | P35462 | 0.58% of 410,000 active | max activation, %; in the data active = max activation above about 30%; note: 0% is about no effect
#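 Agonist-mode cell screen: cells plated at 1500/well and incubated overnight at 37 °C, then exposed to library compounds for 90 min at 37 °C. Detection reagent was added for 30–60 min at room temperature, and luminescence was read.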
# * hit, by the source's call; ? = inconclusive; . = no result given; ! = not confirmed by another sample; [ ] = remark or other dose. Unless noted, calls come from the whole dose curve; as a rule, active = well fitted inhibition curve with a large enough effect; inconclusive = small, poorly fitted or top-dose-only effect; inactive = flat fitted curve, though single readings scatter.
SMILES,ClpP mod,TDP1 cell CPT,D3 antag,TDP1 cell noCPT,IL-1B inflam inh,D3 ag
CCOC(=O)c1[nH]c(C)c(C(=O)NCc2ccc(OC)cc2)c1C,2.8%,10.5%,8.6,-2.5%,-3.8,-1.4
CSc1nc(Oc2ccc(Cl)cc2)c2sccc2n1,-1.6%,-15.2%,13.1,-5.4%,26.1,1.4
CC(C)(C)C(=O)Nc1ccc(N2CCN(c3ccc(C(F)(F)F)cn3)CC2)nc1,.,?,12.2,1.46µM*,42.3,5.8
CC1=NN(C(=O)CSCc2ccccc2)C(O)(c2ccc(Cl)cc2)C1 (stereo not drawn),0.9%,-27.9%,14.4,?,-0.8,0.2
CCOC(=O)CNC(=O)Nc1ccccc1C(=O)OC,28.2µM*,-13.7%,9.6,-27.5%,-9.8,0.9
Cc1cc(S(=O)(=O)Nc2ccc(C(=O)NCCCn3ccnc3)cc2)ccc1F,-2.1%,1.3%,-0.8,6.6%,-5.1,3.8
Cc1cccc(N2CCN(CC(O)COc3ccccc3)CC2)c1 (stereo not drawn),1.3%,-5.0%,-70.6*,8.1%,-15.0,-10.3
COc1cc(NC(=O)c2c(F)c(F)c(OC)c(F)c2F)ccc1NC(=O)c1cccs1,-9.3%,20.6µM*,1.1,18.4µM*,0.0,4.6
CCCC(=O)N1CCCC1(C)C(=O)Nc1ccc(C)c(C)c1 (stereo not drawn),0.9%,4.5%,33.2,-16.3%,-1.4,6.4
COCCNC(=O)C1CCCN(C(=O)c2nc(C)oc2C)CC1 (stereo not drawn),-0.4%,4.0%,-4.7,13.5%,3.3,3.9
CC1(C)CC(=O)c2c(nc3ccccc3c2N)C1,31.6µM*,-21.9%,2.7,-25.6%,-4.7,-15.4
O=C(CCc1ccccc1)NC(NC(=S)Nc1ccc(Br)cc1)C(Cl)(Cl)Cl (stereo not drawn),-1.2%,23.1µM*,-90.8*,23.1µM*,-2.5,-13.8
Cc1cc(C)c2nc(N(Cc3cccnc3)C(=O)c3cccs3)sc2c1,-3.0%,?,.,?,.,2.9
Cc1sc2ccc3sccc3c2[n+]1C,.,8.2µM*,-20.8,20.6µM*,-95.1*,-2.5
O=C(NC1CCC(O)CC1)c1ccc(NS(=O)(=O)c2cccc([N+](=O)[O-])c2)cc1 (stereo not drawn),1.7%,-24.6%,-23.3,1.1%,4.0,-5.1
Cn1c(=O)[nH]c(=O)c2c1nc(Br)n2CCSc1ncccn1,0.7%,4.4%,44.3,-8.1%,7.8,4.5
CCN(C(=O)COC(=O)/C=C/c1ccccc1Cl)c1c(N)n(Cc2ccccc2)c(=O)[nH]c1=O,4.1%,?,-14.6,?,-12.6,-7.2
CCOC(=O)[C@H]1[C@H]2COc3ccc(OC)cc3[C@@H]2N2C(=O)CN(CCc3c[nH]c4ccccc34)C(=O)[C@@]12C,1.3%,?,-3.5,?,-0.4,58.0*
CC(=O)N1N=C(c2ccc(Br)cc2)CC1c1cccc([N+](=O)[O-])c1 (stereo not drawn),-0.9%,?,16.2,?,-10.7,0.6
Cc1cnc(C(=O)N2CCCC(C(=O)c3ccc(Cl)cc3C)C2)cn1 (stereo not drawn),-2.6%,?,-6.7,?,80.0,5.0
COc1ccccc1N(C)S(=O)(=O)c1ccc(C(=O)Nc2nccs2)cc1,-0.1%,?,46.2,6.51µM*,-8.0,-5.1
O=C1C2C3C=CC(CNS(=O)(=O)c4ccccc4[N+](=O)[O-])(O3)C2C(=O)N1c1ccccc1 (stereo not drawn),.,?,5.0,-2.6%,0.0,0.4
CCCCN1C(=O)C(CC(=O)NCc2cccc3ccccc23)CC(C(=O)N2CCCCCC2)=C1C (stereo not drawn),-2.8%,?,0.0,?,-55.4*,-11.0
Cc1ccc(C)c(NC(=O)CN(C)C(=O)c2ccccc2OCc2ccc(Cl)cc2)c1,.,23.1µM*,2.9,?,-67.8*,1.5
CCN(CC)CCNC(=O)c1c(C)n(-c2ccccc2)c2cc(Br)c(OC)cc12,-0.8%,?,-64.8*,18.4µM*,?,-2.0
SMILES,ClpP mod,TDP1 cell CPT,D3 antag,TDP1 cell noCPT,IL-1B inflam inh,D3 ag
CC(C)(C)NC(=O)Cn1c(SCC(N)=O)nc2ccccc21,-0.7%,25.9µM*,?,?,-1.2,0.2
CN1C[C@H]2c3ccccc3Oc3ccc(Cl)cc3[C@@H]2C1,.,?,.,?,.,-25.9
COc1cc(/C=C(/C#N)C(=O)NCCc2c[nH]c3ccccc23)ccc1OCc1ccccc1F,-3.4%,11.6µM*,-21.0,?,9.6,3.9
COc1cc(CNn2c(C)n[nH]c2=S)cc(Cl)c1OCc1ccc(F)cc1,-0.1%,-12.9%,-29.2,-37.9%,5.3,-20.0
Cc1ccc(C(=O)Nc2cccc(NC(=O)c3cccs3)c2)c(C)c1,-0.1%,-66.9%,17.1,16.4µM*,0.8,5.3
Cc1ccc(CCNc2ncnc3onc(-c4ccc(Cl)cc4)c23)cc1,-0.5%,?,.,25.9µM*,.,1.5
CSc1nnc(-c2sc3cc(C(F)(F)F)cnc3c2-c2ccccc2)n1C,31.6µM*,4.61µM*,?,16.4µM*,9.8,-6.5
O=[N+]([O-])c1ccc(N2CCOCC2)cc1NCCCO,.,-28.2%,13.9,?,-6.1,23.8
Cc1cccc(CNC(=O)c2cnc3sc(N4CCCCCC4)nn3c2=O)c1,-24.2%,-16.2%,.,-8.7%,.,4.5
Cc1cccc(COc2ccccc2C(=O)N(C)CC(=O)Nc2cccc(F)c2)c1,0.8%,?,26.2,?,-26.5,-2.5
CCOC(=O)c1c(C)[nH]c(C)c1C(=O)CSc1ncccn1,1.0%,3.3%,15.8,-5.0%,14.4,20.2
Cc1ccccc1NC(=O)C(=O)NCC(c1ccc2c(c1)OCO2)N1CCN(c2ccccc2)CC1 (stereo not drawn),-1.0%,?,.,?,.,2.7
COc1ccc(C(C#N)N2CCC(c3ccccc3)=N2)cc1 (stereo not drawn),.,?,7.2,?,-89.9*,2.3
O=C(CNC(=O)c1ccc(S(=O)(=O)N2CCCC2)cc1)N/N=C/c1ccc(Cl)cc1,0.9%,?,-13.2,?,-12.9,-6.7
CC1CCC(C(C)C)C(OCC(O)C[N+]2(C)CCCCC2)C1 (stereo not drawn),.,?,12.3,11.6µM*,0.0,4.8
C/C=C/C(=O)Nc1nnc(C2CCCCC2)s1,1.6%,?,19.0,5.7%,-87.7*,2.1
CCOC(=O)c1sc(-c2cccc(C(F)(F)F)c2)nc1O,1.3%,?,25.7,20.6µM*,-4.9,-10.1
O=C(CSc1nnc(Cn2nnc3ccccc32)o1)Nc1ccc(Cl)cc1,-0.7%,-1.1%,0.0,-7.1%,7.2,1.7
